Experimental data reported in PubChem BioAssay (NCATS).
Records with an inconclusive call do not appear. A number with no mark means an inactive call. The source made the active and inactive calls. The call rests on the fitted dose curve; in most records, active means well fitted inhibition curve with a large enough effect; inconclusive means small, poorly fitted or top-dose-only effect; inactive means flat fitted curve, though single readings scatter.

Key:
CRL-7250 = normal cell line; assay: Cytotoxic Profiling of Annotated Libraries Using Quantitative High-Throughput Screening (AID 1296008); details: Five cell lines viability, CellTiter-Glo ATP luminescence, 48-72 h; max response: stronger effect = lower value; further: nearly all actives have a fitted effect of over 60% in size
Outline: (§1)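 Cells exposed to compounds for 48 or 72 hr at 37 degrees Celsius. Viability read as ATP-coupled luminescence with CellTiter-Glo after 10 min at room temperature.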

HEK293 = assay: as above; details: Five cell lines viability, CellTiter-Glo ATP luminescence, 48-72 h; max response: stronger effect = lower value
Outline: as §1
On the % scale 0 is the no-effect control and ±100 the full control effect.

OC[C@H]1O[C@@H](Oc2cc(O)c3c(c2)O[C@@H](c2ccc(O)cc2)[C@H](O)C3)[C@H](O)[C@@H](O)[C@@H]1O
max response (CRL-7250): -1.22% | max response (HEK293): -5.13%

Cn1c2ccc(F)cc2c2c(C(=O)N3CCCC3)cn(-c3ccccc3)c(=O)c21
outcome (CRL-7250): inactive | max response (HEK293): -22.1%

Cc1ccc(C(=O)N(CCCN)C(c2oc3cc(Cl)ccc3c(=O)c2Cc2ccccc2)C(C)C)cc1 (stereo unspecified)
max response (CRL-7250): -42.6% | max response (HEK293): -125%

OC[C@H]1O[C@@H](O[C@H]2[C@H](OCc3ccccc3)O[C@H](CO[C@@H]3OC[C@@H](O)[C@H](O)[C@H]3O)[C@@H](O)[C@@H]2O)[C@H](O)[C@@H](O)[C@@H]1O
max response (CRL-7250): -6.77% | max response (HEK293): 0.36%

C[C@H](N)C(=O)N[C@@H](Cc1ccc(O)cc1)C(=O)N1CCC[C@H]1C(=O)NCC(=O)N[C@@H](CCCCN)C(=O)N[C@@H](Cc1ccccc1)C(N)=O
outcome (CRL-7250): inactive | max response (HEK293): 2.75%

CC(=O)OC1C(c2ccccc2)CCC(c2ccccc2)C1OC(C)=O (stereo unspecified)
max response (CRL-7250): 2.93% | max response (HEK293): -10.8%

C/C=C/C=C/[C@@H]1O[C@](O)([C@H](CC)C(=O)NC/C=C/C=C(\C)[C@@H](OC)[C@@H](C)C2OC(/C=C/C=C/C=C(\C)C(=O)c3c(O)cc[nH]c3=O)[C@H](O)[C@@H]2O)[C@H](O)[C@H](O)C1(C)C (stereo partly specified)
max response (CRL-7250): 2.59% | max response (HEK293): 1.43%

CC1(C)CCCC2(C)C(CO)C(CO)=CCC12 (stereo unspecified)
max response (CRL-7250): -20.3% | max response (HEK293): -4.79%

CC(=O)OC1C[C@@]2(C)[C@@H](CC[C@@H](C)[C@]23Cc2c(O)cc4c(c2O3)CNC4=O)C(C)(C)[C@@H]1O (stereo partly specified)
max response (CRL-7250): 2.93% | max response (HEK293): 1.75%

Cc1c(F)cc(C(=O)NC2CC2)cc1-c1c(F)cn2c(C(C)(C)C)nnc2c1F
max response (CRL-7250): -14.4% | max response (HEK293): -22.1%

CC1=C(CCC(C)O[C@@H]2O[C@H](CO)[C@@H](O)[C@H](O)[C@H]2O)C(C)(C)CCC1=O (stereo partly specified)
max response (CRL-7250): -22.3% | max response (HEK293): 4.11%

C=C1CCC2C(C)(C)C(O)CCC2(C)C1CCC(C)CCOC(C)=O (stereo unspecified)
outcome (CRL-7250): inactive | max response (HEK293): -19.2%

C=C[C@]1(C)C=C2CCC3C(C)(CCC[C@@]3(C)C(=O)O)C2CC1 (stereo partly specified)
outcome (CRL-7250): inactive | max response (HEK293): 0.507%

C=C(CO[C@@H]1O[C@H](CO[C@@H]2OC[C@](O)(CO)[C@H]2O)[C@@H](O)[C@H](O)[C@H]1O)C1Cc2cc(C(C)=O)ccc2O1 (stereo partly specified)
max response (CRL-7250): -1.55% | max response (HEK293): -4.65%

CC1CCC2(OC1)OC1CC3C4CCC5C[C@@H](O[C@@H]6O[C@H](CO[C@@H]7OC[C@@H](O)[C@H](O)[C@H]7O)[C@H](O)[C@H](O)[C@H]6O)CC[C@]5(C)C4CC[C@]3(C)C1C2C (stereo partly specified)
max response (CRL-7250): -3.87% | outcome (HEK293): inactive

COC1CC(O[C@H]2CC[C@@]3(C)C(=CC[C@]4(O)C3[C@H](OC(C)=O)[C@@H](OC(=O)c3ccccc3)[C@]3(C)[C@@H](C(C)=O)CC[C@@]34O)C2)OC(C)C1OC1CC(OC)C(OC2CC(OC)C(OC3OC(C)C(OC4OC(CO)C(O)C(O)C4O)C(OC)C3O)C(C)O2)C(C)O1 (stereo partly specified)
outcome (CRL-7250): inactive | max response (HEK293): 1.75%

C[C@@H]([C@@H](O)c1ccc(O)cc1)N1CCC(O)(c2ccccc2)CC1
max response (CRL-7250): 0.694% | max response (HEK293): -2%

COc1ccc(/C=C\C(=O)O)c(O[C@@H]2O[C@H](CO)[C@@H](O)[C@H](O)[C@H]2O)c1
outcome (CRL-7250): inactive | max response (HEK293): -0.642%

CC1CCC2(CO)C(C(=O)O)=CCCC2C1(C)CCc1ccoc1 (stereo unspecified)
outcome (CRL-7250): inactive | max response (HEK293): -3.01%

CC(C)CC1NC(=O)C(C)NC(=O)C(CC(C)C)OC(=O)CCCNC1=O (stereo unspecified)
max response (CRL-7250): -2.1% | max response (HEK293): -5.55%

C=C[C@H]1C(O[C@@H]2O[C@H](CO)[C@@H](O)[C@H](O)[C@H]2O)OC=C2C(=O)N3CCc4c([nH]c5ccccc45)[C@H]3C[C@H]21 (stereo partly specified)
outcome (CRL-7250): inactive | max response (HEK293): -11.2%

CC1=C(C)C(=O)OC(C(C)C2CCC3C4CC=C5CC(OC6OC(COC7OC(CO)C(O)C(O)C7O)C(O)C(O)C6O)CC(O)C5(C)C4CCC23C)C1 (stereo unspecified)
max response (CRL-7250): -1.46% | max response (HEK293): -1.67%

OCCc1ccc(O[C@@H]2O[C@H](CO)[C@@H](O)[C@H](O)[C@H]2O)cc1
max response (CRL-7250): 2.72% | max response (HEK293): 0.276%
